Laboratory results published in PubChem BioAssay (Tox21).
Results filed as inconclusive are left out. Calls of active or inactive are those of the source. The call rests on the fitted dose curve; in most records, active means well fitted curve in the direction sought with a large enough effect in the repeat runs; inconclusive means weak or mixed curves; inactive means no such curve, though single readings can be large; an effect the other way counts as inactive or inconclusive.

Assays:
[1] = Human pregnane X receptor (PXR) small molecule agonists, qHTS cell viability counter screen (AID 1346977); further: nearly all actives have a fitted effect of over 50% in size; further: potency means the concentration at half of the fitted maximal effect
Summary of the method: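 Fluorescence read-out (CellTiter-Fluor) of viability in PXR-Luc HepG2 cells, multiplexed with the luciferase agonist read. Compounds in DMSO added after 5hr plating; 24hr total exposure at 37C, 5% CO2.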

[2] = Caspase-3/7 induction in HepG2 cells by small molecules, qHTS assay (AID 1346978); further: nearly all actives have a fitted effect of over 15% in size
Summary of the method: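 Wild-type HepG2 cells (2,000/well) were settled 5 h at 37 C, 5% CO2, then exposed to compounds in DMSO for 17 h. Caspase-3/7 activity was read by luminescence 30 min after adding Caspase-Glo 3/7 reagent at room temperature.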

[3] = Caspase-3/7 induction in CHO-K1 cells by small molecules, qHTS assay (AID 1346980); further: nearly all actives have a fitted effect of over 15% in size
Summary of the method: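 Wild-type cells were seeded at 1,500 per well and settled 5 hr at 37 C, 5% CO2, then exposed to DMSO-dissolved compounds for 17 hr. Caspase-Glo 3/7 reagent was added, and luminescence was read after 30min at room temperature.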

[4] = Caspase-3/7 induction in HepG2 cells by small molecules, qHTS cell viability counter screen (AID 1346981); further: nearly all actives have a fitted effect of over 30% in size; further: potency means the concentration at half of the fitted maximal effect
Summary of the method: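 Cell viability is measured as a cytotoxicity counter screen alongside the Caspase-Glo 3/7 readout in identical wells. Wild-type HepG2 cells are treated with test compounds for 16 hr at 37 C before CellTiter-Fluor addition and a 1-hr incubation.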

[5] = target: Nuclear receptor subfamily 1 group I member 2 (Rattus norvegicus) (UniProt Q9R1A7); experiment: Rat pregnane X receptor (rPXR) activation by small molecules, qHTS assay (AID 1346983); conditions: rPXR luciferase reporter cells, One-Glo luminescence, 24 h; max activation: hits give high values; further: nearly all actives have a fitted effect of over 20% in size; further: potency means the concentration at half of the fitted maximal effect
Sequence of Nuclear receptor subfamily 1 group I member 2 (Rattus norvegicus) (Q9R1A7 whole entry, looked up): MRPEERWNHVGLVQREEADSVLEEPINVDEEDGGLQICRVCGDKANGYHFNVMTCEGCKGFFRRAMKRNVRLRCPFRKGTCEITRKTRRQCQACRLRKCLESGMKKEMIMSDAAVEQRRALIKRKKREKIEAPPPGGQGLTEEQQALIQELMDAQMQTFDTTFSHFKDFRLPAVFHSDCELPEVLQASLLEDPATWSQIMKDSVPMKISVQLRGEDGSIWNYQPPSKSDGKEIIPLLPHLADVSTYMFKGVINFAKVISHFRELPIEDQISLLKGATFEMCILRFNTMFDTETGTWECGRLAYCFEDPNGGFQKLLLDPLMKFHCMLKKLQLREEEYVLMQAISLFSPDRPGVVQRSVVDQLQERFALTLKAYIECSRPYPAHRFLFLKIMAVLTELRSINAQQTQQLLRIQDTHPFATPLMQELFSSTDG
Summary of the method: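 Cell-based rPXR luciferase reporter assay, 2,000 cells per well, rested 5hr at 37 C before compound addition in DMSO, then 24 hr at 37 C. One-Glo reagent was added and luminescence read after 30 min at room temperature.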

[6] = target: Nuclear receptor subfamily 1 group I member 2 (Homo sapiens) (UniProt O75469); experiment: Human pregnane X receptor (PXR) activation by small molecules, qHTS assay (AID 1346985); further: nearly all actives have a fitted effect of over 40% in size; further: potency means the concentration at half of the fitted maximal effect
Sequence of Nuclear receptor subfamily 1 group I member 2 (Homo sapiens) (O75469 whole entry, looked up): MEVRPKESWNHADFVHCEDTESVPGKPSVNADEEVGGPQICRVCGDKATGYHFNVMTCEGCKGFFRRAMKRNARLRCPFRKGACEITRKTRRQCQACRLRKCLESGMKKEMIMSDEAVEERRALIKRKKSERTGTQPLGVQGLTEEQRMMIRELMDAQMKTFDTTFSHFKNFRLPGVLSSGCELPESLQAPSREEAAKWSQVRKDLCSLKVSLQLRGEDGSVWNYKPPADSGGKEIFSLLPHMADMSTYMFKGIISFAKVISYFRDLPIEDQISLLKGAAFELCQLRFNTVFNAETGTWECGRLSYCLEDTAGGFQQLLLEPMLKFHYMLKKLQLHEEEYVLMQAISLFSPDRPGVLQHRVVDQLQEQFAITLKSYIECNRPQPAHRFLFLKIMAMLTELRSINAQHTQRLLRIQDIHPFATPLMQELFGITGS
Summary of the method: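 DPX-2 cells (HepG2 co-transfected with a PXR response element and a CYP3A4-promoter luciferase construct) were seeded at 2,000 per well, rested 5 hr at 37C, then exposed to DMSO-dissolved compounds for 24 hr. Activation was read as luciferase luminescence.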

[7] = target: Cytochrome P450 2D6 (Homo sapiens) (UniProt P10635); experiment: Cytochrome P450 Family 2 Subfamily D Member 6 (CYP2D6) small molecule antagonists: luciferase reporter qHTS assay (AID 1671196); further: nearly all actives have a fitted effect of over 50% in size; further: potency means the concentration at half of the fitted maximal effect
Sequence of Cytochrome P450 2D6 (Homo sapiens) (P10635 whole entry, looked up): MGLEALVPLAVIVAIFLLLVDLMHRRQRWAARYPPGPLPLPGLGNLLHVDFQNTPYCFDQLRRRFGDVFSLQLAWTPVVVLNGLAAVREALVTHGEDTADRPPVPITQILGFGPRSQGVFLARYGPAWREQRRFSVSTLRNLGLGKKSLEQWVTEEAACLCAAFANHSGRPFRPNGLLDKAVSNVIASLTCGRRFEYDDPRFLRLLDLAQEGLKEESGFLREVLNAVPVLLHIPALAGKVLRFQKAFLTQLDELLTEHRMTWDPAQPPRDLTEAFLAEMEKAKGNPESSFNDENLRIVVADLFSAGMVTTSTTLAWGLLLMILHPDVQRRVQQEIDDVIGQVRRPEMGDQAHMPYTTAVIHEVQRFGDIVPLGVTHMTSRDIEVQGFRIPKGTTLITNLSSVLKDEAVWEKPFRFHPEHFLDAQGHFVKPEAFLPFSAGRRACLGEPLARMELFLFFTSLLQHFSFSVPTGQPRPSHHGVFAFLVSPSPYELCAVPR
Summary of the method: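 Enzyme and proluciferin substrate were first combined with test chemical for 10 min at room temperature. Adding NADPH regeneration solution started a 1 h reaction, stopped with luciferin detection reagent and read by luminescence 20 min later.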

[8] = target: Cytochrome P450 2C19 (Homo sapiens) (UniProt P33261); experiment: Cytochrome P450 Family 2 Subfamily C Member 19 (CYP2C19) small molecule antagonists: luciferase reporter qHTS assay (AID 1671197); further: nearly all actives have a fitted effect of over 65% in size; further: potency means the concentration at half of the fitted maximal effect
Sequence of Cytochrome P450 2C19 (Homo sapiens) (P33261 whole entry, looked up): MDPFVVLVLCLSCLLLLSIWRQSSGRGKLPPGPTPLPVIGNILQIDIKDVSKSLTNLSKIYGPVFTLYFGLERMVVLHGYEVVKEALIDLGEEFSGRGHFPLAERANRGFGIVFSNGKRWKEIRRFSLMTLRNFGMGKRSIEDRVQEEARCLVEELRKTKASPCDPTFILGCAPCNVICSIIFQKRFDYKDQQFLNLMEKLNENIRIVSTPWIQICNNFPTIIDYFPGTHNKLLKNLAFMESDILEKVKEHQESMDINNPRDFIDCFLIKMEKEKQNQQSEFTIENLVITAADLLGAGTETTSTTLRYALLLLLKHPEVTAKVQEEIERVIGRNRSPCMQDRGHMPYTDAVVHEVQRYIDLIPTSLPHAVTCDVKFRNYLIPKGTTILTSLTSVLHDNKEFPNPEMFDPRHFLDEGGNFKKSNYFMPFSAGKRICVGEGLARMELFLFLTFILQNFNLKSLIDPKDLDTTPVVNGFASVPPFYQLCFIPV
Summary of the method: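 P450-Glo CYP2C19 screening system; proluciferin substrate; DMSO compound stocks; 10 min RT preincubation; NADPH regeneration, 1 h at 37C; luciferin detection reagent, 20 min RT; luminescence as RLU.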

[9] = target: Cytochrome P450 2C9 (Homo sapiens) (UniProt P11712); experiment: Cytochrome P450 Family 2 Subfamily C Member 9 (CYP2C9) small molecule antagonists: luciferase reporter qHTS assay (AID 1671198); further: nearly all actives have a fitted effect of over 50% in size; further: potency means the concentration at half of the fitted maximal effect
Sequence of Cytochrome P450 2C9 (Homo sapiens) (P11712 whole entry, looked up): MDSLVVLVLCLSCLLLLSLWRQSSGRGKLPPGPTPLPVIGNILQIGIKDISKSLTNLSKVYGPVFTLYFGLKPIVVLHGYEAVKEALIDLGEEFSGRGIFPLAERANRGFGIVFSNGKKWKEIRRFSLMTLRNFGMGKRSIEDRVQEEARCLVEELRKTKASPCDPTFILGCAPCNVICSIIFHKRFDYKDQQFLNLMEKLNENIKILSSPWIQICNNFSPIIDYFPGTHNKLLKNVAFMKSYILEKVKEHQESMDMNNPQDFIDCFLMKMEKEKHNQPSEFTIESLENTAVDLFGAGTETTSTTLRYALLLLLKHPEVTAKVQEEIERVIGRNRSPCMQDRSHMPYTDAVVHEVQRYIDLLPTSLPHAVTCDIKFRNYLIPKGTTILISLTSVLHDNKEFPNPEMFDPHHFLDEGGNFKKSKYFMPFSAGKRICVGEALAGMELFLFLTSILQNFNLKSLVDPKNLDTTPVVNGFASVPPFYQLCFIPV
Summary of the method: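 CYP2C9 activity was measured with a P450-Glo proluciferin substrate. Enzyme–substrate mix was held with compound for 10 min at room temperature, then NADPH regeneration solution was added for 1 h at 37C. Luciferin product was read as luminescence.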

[10] = target: Cytochrome P450 1A2 (Homo sapiens) (UniProt P05177); experiment: Cytochrome P450 Family 1 Subfamily A Member 2 (CYP1A2) small molecule antagonists: luciferase reporter qHTS assay (AID 1671199); further: nearly all actives have a fitted effect of over 50% in size; further: potency means the concentration at half of the fitted maximal effect
Sequence of Cytochrome P450 1A2 (Homo sapiens) (P05177 whole entry, looked up): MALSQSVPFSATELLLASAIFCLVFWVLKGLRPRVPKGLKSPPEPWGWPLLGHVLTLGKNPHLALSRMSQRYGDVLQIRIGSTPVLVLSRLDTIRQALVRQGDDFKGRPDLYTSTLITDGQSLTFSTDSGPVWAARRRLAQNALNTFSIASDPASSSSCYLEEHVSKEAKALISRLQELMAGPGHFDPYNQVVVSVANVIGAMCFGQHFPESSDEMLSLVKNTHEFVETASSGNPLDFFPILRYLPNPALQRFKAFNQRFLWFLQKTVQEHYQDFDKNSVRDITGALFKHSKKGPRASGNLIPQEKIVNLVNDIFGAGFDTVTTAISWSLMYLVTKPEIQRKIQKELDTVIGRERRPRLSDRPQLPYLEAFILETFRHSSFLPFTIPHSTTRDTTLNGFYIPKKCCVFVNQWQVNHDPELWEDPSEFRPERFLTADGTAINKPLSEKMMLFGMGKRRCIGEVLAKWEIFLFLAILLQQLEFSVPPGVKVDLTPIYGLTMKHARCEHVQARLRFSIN
Summary of the method: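 Compounds were incubated with CYP1A2 and a luminogenic proluciferin substrate for 10 min at room temperature before the reaction was started with NADPH regeneration solution. After 1 h, detection reagent was added and light output, proportional to CYP activity, was recorded.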

[11] = Caspase-3/7 induction in CHO-K1 cells by small molecules, qHTS cell viability counter screen (AID 1346979); further: nearly all actives have a fitted effect of over 35% in size
Summary of the method: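 CHO-K1 wt, 1,500 cells/well; 5hr pre-incubation 37C/5% CO2; compound pin transfer (DMSO); 16hr exposure; CellTiter-Fluor added, 1hr, fluorescence read.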

[12] = target: Nuclear receptor subfamily 1 group I member 2 (Homo sapiens) (UniProt O75469); experiment: Human pregnane X receptor (PXR) small molecule agonists, qHTS assay (AID 1346982); further: nearly all actives have a fitted effect of over 35% in size; further: potency means the concentration at half of the fitted maximal effect
Summary of the method: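 Cells: HepG2 stably carrying PXR-Luc. Medium held 5% charcoal-stripped FBS. Compounds in DMSO added after 5 hr plating, incubated 24 hr, then luminescence quantified with ONE-Glo.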

[13] = target: Voltage-gated inwardly rectifying potassium channel KCNH2 (Homo sapiens) (UniProt Q12809); experiment: Human Ether-a-go-go-Related Gene (hERG) channel small molecule antagonists: fluorescence cell-based qHTS assay (AID 1671200); further: nearly all actives have a fitted effect of over 50% in size; further: potency means the concentration at half of the fitted maximal effect
Sequence of Voltage-gated inwardly rectifying potassium channel KCNH2 (Homo sapiens) (Q12809 whole entry, looked up): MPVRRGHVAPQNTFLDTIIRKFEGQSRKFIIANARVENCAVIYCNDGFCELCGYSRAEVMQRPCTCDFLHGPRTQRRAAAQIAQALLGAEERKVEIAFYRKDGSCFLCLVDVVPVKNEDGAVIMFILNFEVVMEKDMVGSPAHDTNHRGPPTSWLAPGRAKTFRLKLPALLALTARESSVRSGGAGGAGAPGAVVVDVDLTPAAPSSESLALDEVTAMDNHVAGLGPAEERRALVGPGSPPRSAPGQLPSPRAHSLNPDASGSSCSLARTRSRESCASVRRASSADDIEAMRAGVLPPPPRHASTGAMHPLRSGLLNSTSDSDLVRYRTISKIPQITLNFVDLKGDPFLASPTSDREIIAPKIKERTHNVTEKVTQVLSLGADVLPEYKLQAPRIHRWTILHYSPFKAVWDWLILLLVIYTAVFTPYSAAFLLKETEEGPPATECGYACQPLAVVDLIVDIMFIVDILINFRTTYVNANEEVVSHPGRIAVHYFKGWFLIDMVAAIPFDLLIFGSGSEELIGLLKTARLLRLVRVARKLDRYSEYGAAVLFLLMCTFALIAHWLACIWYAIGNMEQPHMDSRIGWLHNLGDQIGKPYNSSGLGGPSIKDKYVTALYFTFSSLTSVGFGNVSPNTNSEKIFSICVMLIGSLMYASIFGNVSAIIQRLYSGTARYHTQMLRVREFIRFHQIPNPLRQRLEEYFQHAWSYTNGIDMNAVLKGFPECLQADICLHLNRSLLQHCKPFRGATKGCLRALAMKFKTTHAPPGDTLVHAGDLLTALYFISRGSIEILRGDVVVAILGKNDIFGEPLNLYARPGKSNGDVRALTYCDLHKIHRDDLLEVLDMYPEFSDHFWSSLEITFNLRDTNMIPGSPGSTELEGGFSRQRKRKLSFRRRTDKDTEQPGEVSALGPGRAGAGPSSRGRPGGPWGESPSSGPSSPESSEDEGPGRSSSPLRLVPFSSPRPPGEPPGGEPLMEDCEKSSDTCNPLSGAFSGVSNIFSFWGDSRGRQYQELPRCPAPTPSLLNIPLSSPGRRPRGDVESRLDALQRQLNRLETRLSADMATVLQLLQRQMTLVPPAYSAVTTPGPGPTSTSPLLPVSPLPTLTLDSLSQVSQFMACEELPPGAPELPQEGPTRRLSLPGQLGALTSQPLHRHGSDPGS
Summary of the method: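 Read-out: thallium influx as a surrogate for potassium, tracked as fluorescence (480 nm ex/540 nm em) every second for 2 min after Stimulus Buffer addition in dye-loaded hERG-U2OS cells.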

[14] = target: Cytochrome P450 3A4 (Homo sapiens) (UniProt P08684); experiment: Cytochrome P450 Family 3 Subfamily A Member 4 (CYP3A4) small molecule antagonists: luciferase reporter qHTS assay (AID 1671201); further: nearly all actives have a fitted effect of over 50% in size; further: potency means the concentration at half of the fitted maximal effect
Sequence of Cytochrome P450 3A4 (Homo sapiens) (P08684 whole entry, looked up): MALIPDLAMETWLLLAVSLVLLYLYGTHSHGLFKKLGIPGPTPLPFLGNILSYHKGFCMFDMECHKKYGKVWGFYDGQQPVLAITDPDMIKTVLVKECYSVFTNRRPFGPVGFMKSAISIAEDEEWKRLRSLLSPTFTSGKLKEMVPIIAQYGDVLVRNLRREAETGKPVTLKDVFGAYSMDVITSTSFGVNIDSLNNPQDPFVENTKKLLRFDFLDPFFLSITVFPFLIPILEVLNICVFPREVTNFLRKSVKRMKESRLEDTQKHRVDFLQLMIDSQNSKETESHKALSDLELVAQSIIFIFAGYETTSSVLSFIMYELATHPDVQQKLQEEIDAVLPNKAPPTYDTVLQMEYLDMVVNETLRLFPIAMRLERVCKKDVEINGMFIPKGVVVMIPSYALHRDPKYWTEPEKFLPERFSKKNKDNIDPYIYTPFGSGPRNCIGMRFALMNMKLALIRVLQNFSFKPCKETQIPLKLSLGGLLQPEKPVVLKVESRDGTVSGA
Summary of the method: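 Luminescent readout (RLU) proportional to CYP3A4 activity, from luciferin generated off a proluciferin substrate. Enzyme–substrate mix plus compound 10 min at room temp, NADPH regeneration 1 h, detection reagent 20 min.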

[15] = target: Nuclear receptor subfamily 1 group I member 2 (Homo sapiens) (UniProt O75469); experiment: CYP3A4 induction through human pregnane X receptor (PXR) by small molecules, qHTS assay (AID 1346984); further: nearly all actives have a fitted effect of over 40% in size; further: potency means the concentration at half of the fitted maximal effect
Summary of the method: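 Quantitative HTS in DPX-2 cells, i.e. HepG2 transfected with PXR response element and CYP3A4-promoter luciferase. Compounds in DMSO incubated 24hr at 37C; then P450-Glo CYP3A4 substrate, 3uM final, 3hr; One-Glo luminescence.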
On the % scale 0 is the no-effect control and ±100 the full control effect.

Cc1cccc(C)c1OCC(=O)N[C@@H](Cc1ccccc1)[C@@H](O)C[C@H](Cc1ccccc1)NC(=O)[C@H](C(C)C)N1CCCNC1=O
inactive: Potency [2] | Potency [3] | Potency [10]
active: Potency [1] 29.8 µM | Potency [4] 26.6 µM | Potency [5] 11.2 µM | Potency [6] 3.98 µM | Potency [7] 15.5 µM | Potency [8] 21.9 µM | Potency [9] 13.8 µM

Brc1c2ccccc2cc2ccccc12
inactive: Potency [1] | Potency [11] | Potency [3] | Potency [4] | Potency [7] | Potency [13]
active: Potency [12] 61.8 µM | Potency [8] 35.9 µM | Potency [9] 35.9 µM | Potency [10] 0.639 µM | Potency [14] 18 µM

Cc1cccc(Nc2ccccc2)c1
inactive: Potency [1] | Potency [11] | Potency [3] | Potency [4]

CCCOC(C(=O)OC1CCN(C)CC1)(c1ccccc1)c1ccccc1
active: Potency [1] 23.7 µM | Potency [5] 15.8 µM | Potency [15] 28.2 µM | Potency [6] 14.1 µM | Potency [7] 7.76 µM
inactive: Potency [2] | Potency [10]

CCOc1ccc(N)c([N+](=O)[O-])c1
active: Potency [8] 35.6 µM | Potency [9] 63.3 µM
inactive: Potency [1] | Potency [2] | Potency [3] | Potency [12] | Potency [13]

NCC(=O)CCC(=O)O
inactive: Potency [1] | Potency [2] | Potency [3] | Potency [4] | max activation [5] -1.79% | Potency [15] | Potency [6] | Potency [7] | Potency [8] | Potency [13] | Potency [14]

CCOC(=O)COC(=O)c1cc(Oc2ccc(C(F)(F)F)cc2Cl)ccc1[N+](=O)[O-]
active: Potency [7] 15.9 µM | Potency [8] 11.2 µM | Potency [9] 6.33 µM | Potency [10] 22.4 µM
inactive: Potency [1] | Potency [2] | Potency [3] | Potency [4] | Potency [14]

CCCCCCCCCCCCCCCCOS(=O)(=O)O
inactive: Potency [1] | Potency [2] | Potency [3] | Potency [4] | Potency [12] | Potency [8] | Potency [10] | Potency [13] | Potency [14]

CN(Cc1ccc(C(C)(C)C)cc1)Cc1cccc2ccccc12
inactive: Potency [1] | Potency [2] | Potency [3] | Potency [4] | max activation [5] 1.25% | Potency [14]
active: Potency [7] 0.347 µM | Potency [8] 8.71 µM | Potency [13] 19 µM

CCN(CC)CCNC(=O)c1cc(Br)c(N)cc1OC
inactive: Potency [1] | Potency [2] | Potency [3] | Potency [4] | Potency [12] | Potency [8] | Potency [14]

Nc1cc(C(=O)O)c(O)c(S(=O)(=O)O)c1
active: Potency [7] 35.1 µM
inactive: Potency [1] | Potency [2] | Potency [3] | Potency [4] | Potency [9] | Potency [13] | Potency [14]
